Sampled rows, rich in hits. Any-hit rate of the full collection: about 2.9%.
ERa coact inh: blocks coactivator binding to human estrogen receptor alpha. P03372. TR-FRET ER-alpha LBD / SRC-1 peptide, estradiol-bound. inhibition, % at 25.6 µM. hit rate 1.7% among 86,000; in the data active = inhibition above about 50%
Target sequence (P03372 whole entry, looked up, the tested form may be a part): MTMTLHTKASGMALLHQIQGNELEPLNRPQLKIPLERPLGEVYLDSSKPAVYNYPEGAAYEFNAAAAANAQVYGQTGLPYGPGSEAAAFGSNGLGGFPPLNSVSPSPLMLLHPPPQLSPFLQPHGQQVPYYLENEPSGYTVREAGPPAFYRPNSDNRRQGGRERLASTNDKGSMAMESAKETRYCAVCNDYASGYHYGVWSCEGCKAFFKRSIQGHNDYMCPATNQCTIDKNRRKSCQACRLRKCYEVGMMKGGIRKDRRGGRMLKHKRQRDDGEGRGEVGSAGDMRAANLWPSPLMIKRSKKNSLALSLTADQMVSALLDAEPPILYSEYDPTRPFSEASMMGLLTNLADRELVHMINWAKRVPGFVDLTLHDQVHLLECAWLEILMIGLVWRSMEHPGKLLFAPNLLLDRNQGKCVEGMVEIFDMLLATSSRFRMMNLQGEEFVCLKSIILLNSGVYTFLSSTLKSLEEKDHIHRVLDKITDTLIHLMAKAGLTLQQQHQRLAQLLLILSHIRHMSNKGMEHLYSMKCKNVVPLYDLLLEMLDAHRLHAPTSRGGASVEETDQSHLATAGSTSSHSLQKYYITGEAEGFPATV
Candida biofilm: kills Candida albicans biofilms. inhibition, % at 6 µM. AID 834. C. albicans biofilm + clotrimazole, Alamar Blue. hit rate 0.14% among 85,000;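 active = inhibition above 20%; inactive = inhibition below 20%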;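 note: preformed 24 hr biofilms exposed to compound for 48 hr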
ERa coact pot: ER-alpha (human) coactivator binding potentiation | P03372 | TR-FRET ERalpha-LBD/SRC-Cy5 coactivator binding, 2 h; 100 = basal binding, no effect | coactivator binding (% of control), % at 25.6 µM | hit rate 1.3% among 86,000 | AID 639; in the data active = activity above about 200%;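 note: binding measured in presence of low estradiol as agonist stimulus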
cytoskel mod: cytoskeleton assembly modification; inhibition, % at 2 µM; hit rate 0.18% among 91,000; HUVEC TNFa F-actin phalloidin imaging, high content;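 active = inhibition above the batch mean plus 3 SD and confirmed as a hit by visual image inspection, cut at about 30% in these data, passing the limit was not always enough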
E-sel TNF inh: blocks E-selectin expression induced by TNF alpha | HUVEC TNFa-induced E-selectin immunofluorescence, high content | inhibition, % at 2 µM | hit rate 0.71% among 120,000;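 active = inhibition above the batch mean plus 3 SD, and confirmed as a hit on visual image review, cut at about 43% in these data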
ERb SRC1 inh: blocks coactivator binding to human estrogen receptor beta; TR-FRET ER-beta LBD / SRC1-Cy5 peptide binding; receptor agonist-loaded with 1 µM estradiol; inhibition, % at 25.6 µM; Q92731; hit rate 1.3% among 86,000;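 active = compounds whose percent inhibition of the receptor-coactivator binding signal exceeds about 50% in the single-dose screen, limit read from the data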
A number is an active result; - = inactive; . = not tested or not shown; [ ] = remark or other dose.

SMILES | ERa coact inh | Candida biofilm | ERa coact pot | cytoskel mod | E-sel TNF inh | ERb SRC1 inh
CCc1ccc(Nc2nnc(SCC(=O)Nc3cccnc3Cl)s2)cc1 | . | . | . | . | - | .
Cc1c(C)n(C(=O)CSc2nc3ccccc3[nH]2)c2ccccc12 | 55[fluorescence artefact?] | - | - | - | - | -
COc1ccc2oc(C(=O)OCC(=O)c3ccc4c(c3)OCCO4)c(C)c2c1 | - | - | 229 | . | . | -
O=C(O)C1C2C=CC(C2)C1C(=O)NCCCc1ccccc1 (stereo not given) | . | . | . | . | 68 | .
COC(=O)c1ccc(-c2ccco2)n1Cc1nc(-c2ccc(OC)c(OC)c2)oc1C | 70[fluorescence artefact?] | - | - | . | . | 67[fluorescence artefact?]
Cc1cc(C)c(Cc2c(C)nc3c(C(=O)NCc4ccco4)cnn3c2C)c(C)c1 | - | - | - | - | - | -
c1coc(-c2nnc3sc(Cc4cccs4)nn23)c1 | 87[fluorescence artefact?] | - | - | - | - | 67
CCCCc1ccc(-c2ccc(C)cc2O)nc1 | - | - | 203[fluorescence artefact?] | - | . | -
O=C(CSc1ncccc1C(=O)O)NCc1ccc(F)cc1 | - | . | - | - | - | -
O=C(OCCN1C(=O)c2ccccc2C1=O)c1ccco1 | - | - | - | - | - | -
CCOC(=O)c1c(C)oc2ccc(NS(=O)(=O)c3cccs3)cc12 | - | - | - | - | - | -
Cc1cc(C(=O)CSc2nnc(-c3cccnc3)n2-c2ccccc2F)c(C)n1C | 70 | - | - | . | - | -
COc1ccc(S(=O)(=O)Cc2ccc(C(=O)N3CCN(Cc4ccccc4)CC3)o2)cc1 | - | - | - | . | - | -
CCN1CCN(Cc2c(O)c(Cl)cc3c(C)cc(=O)oc23)CC1 | - | - | - | - | - | 63
COc1ccc(OC)c(-c2cc(C(=O)Nc3cc(C)on3)no2)c1 | - | - | 245[fluorescence artefact?] | - | . | -
CSc1nc2nccc(-c3ccc(-c4ccccc4)cc3)n2n1 | - | - | 220 | - | - | -
Fc1ccc(OCc2nc3ccccc3s2)cc1 | . | . | . | . | - | .
O=C(CCNS(=O)(=O)c1cccc2nsnc12)N1CC(=O)N(CCc2ccccc2)C(=O)C1 | . | . | . | - | . | .
Cc1ccc(CNC(=O)C(Cc2ccccc2)NS(=O)(=O)c2ccc(Br)s2)cc1 (stereo not given) | . | . | . | . | - | .
COc1cc(CC(=O)Oc2ccc3c(c2)OCO3)cc(OC)c1OC | - | . | - | . | 91 | -
Nc1ccc(C(=O)OCC(=O)Nc2ccc([N+](=O)[O-])cc2C(F)(F)F)cc1 | . | . | . | . | - | .
CN(C)C(CNC(=O)c1cc(S(=O)(=O)N(C)c2ccccc2)ccc1Cl)c1cccs1 (stereo not given) | . | . | . | . | - | .
O=C(C1=COCCO1)N1CCN(S(=O)(=O)c2cccc(Cl)c2Cl)CC1 | - | - | - | - | - | 60[fluorescence artefact?]
C[C@]12CC[C@@H]3c4ccc(OC(=O)c5ccccc5)cc4CC[C@H]3[C@@H]1CC[C@@H]2O | - | - | 298 | . | . | -
CCN(CC)C(=O)Sc1cccc2cccnc12 | - | - | - | - | . | -
SMILES | ERa coact inh | Candida biofilm | ERa coact pot | cytoskel mod | E-sel TNF inh | ERb SRC1 inh
CCOC(=O)c1c(NC(=O)COC)sc2c1CCCC2 | - | - | - | - | 53 | -
O=C(Nc1ccc(S(=O)(=O)Nc2cnc3ccccc3n2)cc1)c1ccc(Br)o1 | - | - | - | - | - | -
O=c1[nH]c2c(s1)C(c1ccc(O)cc1)C1C3CCC(C3)C1S2 (stereo not given) | 70 | - | - | - | - | -
Cc1nnc2sc(-c3ccc(NC(=O)c4ccc(-c5ccc(Br)cc5)o4)cc3)nn12 | 69 | - | - | - | - | -
CC(C)CC(=O)Nc1ccc2oc(-c3cccnc3)nc2c1 | - | - | - | - | - | -
N=c1c(S(=O)(=O)c2ccccc2)cc2c(=O)n3ccccc3nc2n1Cc1ccco1 | 76[fluorescence artefact?] | - | - | - | . | 79[fluorescence artefact?]
Cc1ccc2cc3cc(C(=O)NCc4ccco4)oc3nc2c1 | 53[fluorescence artefact?] | - | - | - | . | -
O=C(COC(=O)c1ccccc1NCc1ccco1)Nc1ccc2c(c1)OCO2 | - | - | - | - | - | -
Cc1[nH]nc2c1C1(CCC3(CC1)OCCO3)C(C#N)=C(N)O2 | - | - | - | - | - | -
O=C(Nc1ccccc1)NC1(C(=O)N2CCN(c3ncccn3)CC2)CCCCC1 | - | - | - | - | - | -
Cc1nnc2sc(-c3cccc(NC(=O)c4ccc(-c5cccc(Cl)c5)o4)c3)nn12 | - | - | - | - | - | -
CN(C)S(=O)(=O)c1ccc2c(c1)c(=O)c(C(=O)NCCCN1CCCCCC1)cn2C | 62[fluorescence artefact?] | - | - | - | . | -
Cc1ccc2nc(SCC(=O)NCc3ccco3)c(C#N)cc2c1 | - | - | - | - | - | -
O=C(c1ccco1)[C@@H]1[C@@H]2C(=O)N(c3ccc(F)cc3)C(=O)[C@@H]2C2c3ccccc3C=CN21 (stereo not given in full) | 55.3[fluorescence artefact?] | - | - | - | . | -
Cn1c(Cn2c(=O)sc3ccccc32)nnc1SCC(=O)NC1CCCCC1 | - | 21 | - | . | - | -
O=C(NC1CCCCC1)C(c1cccnc1)N(C(=O)CCl)c1cccc(Cl)c1 (stereo not given) | . | . | . | . | - | .
COc1ccc(CCN(C)c2ccc(S(=O)(=O)N3CCCC3)cc2[N+](=O)[O-])cc1OC | . | . | . | . | - | .
COc1ccc(OC)c(N(CC(=O)N2CCc3ccccc3C2)S(C)(=O)=O)c1 | - | - | - | - | - | -
C=CCNS(=O)(=O)c1nc(C)c(Cl)c(C)c1C#N | - | - | - | . | 79 | -
COc1ccc(C2C(C(=O)NCCN(C)C)c3ccccc3C(=O)N2C)cc1OC (stereo not given) | - | - | - | - | . | -
O=C(Nc1ccc(C2CCCCC2)cc1)C1CCN(c2ncccn2)CC1 | 55 | - | 234[fluorescence artefact?] | . | . | -
CSC(=NC#N)N1CCN(c2ccc(Cl)cc2)CC1 | . | . | . | - | - | .
COc1ccc2c(c1)c(=O)oc1cc(OCC(=O)N3CCCC(C)C3)ccc12 (stereo not given) | - | - | - | - | - | -
CCOC(=O)N1CCN(c2c(NCCCOC(C)C)c(=O)c2=O)CC1 | - | - | 213 | . | - | -
CCCOc1ccc(C(=O)c2nc3c(n2O)CCCC3)cc1 | . | . | . | - | . | .
SMILES | ERa coact inh | Candida biofilm | ERa coact pot | cytoskel mod | E-sel TNF inh | ERb SRC1 inh
Cc1ccc2cc3cc(C(=O)NCCC(C)C)oc3nc2c1 | - | - | - | - | . | -
COc1nc(-c2ccc(C)cc2)ccc1-c1noc(-c2ccco2)n1 | - | - | 237 | - | - | -
COc1ccc(-c2csc(NC(=O)c3cc(C)on3)c2C#N)cc1OC | - | - | 264 | - | - | -
C/C(N)=C(/C#N)C(=O)CSc1nnc(Cc2ccccc2F)n1N | 69 | - | - | - | . | 81
CC(C)(C)C(=O)/C(=C\c1ccc([N+](=O)[O-])cc1)n1cncn1 | - | - | - | - | 66 | -
O=C(COC(=O)c1ccccc1NC(=O)c1ccco1)Nc1ccc2c(c1)OCO2 | 71[fluorescence artefact?] | - | - | - | . | -
O=S(=O)(Nc1cccnc1)c1ccc(Cl)c(C(F)(F)F)c1 | - | - | - | - | - | -
COc1ccc(-c2nn3c(-c4ccccc4)nnc3s2)cc1 | - | - | 202.8[fluorescence artefact?] | - | - | -
Cc1nnc(SCC(=O)c2ccccc2)n1Cc1ccccc1 | . | . | . | . | - | .
O=C(Nc1ccc(-c2nc3cccnc3s2)cc1)c1ccco1 | 56[fluorescence artefact?] | - | - | . | - | -
COCCCn1c(SCC(=O)Nc2ccc(NC(=O)c3ccco3)c(OC)c2)nc2ccccc2c1=O | - | - | 213[fluorescence artefact?] | - | - | -

Source: PubChem (several laboratories)
